Rows were chosen to be rich in hits. Some 3% of all compounds tested hit in one or more screens of this group.
EBV LMP1 NFkB = EBV LMP1-driven NF-kappaB luciferase reporter inhibitors, primary screen, cell-based, luminescence, single point; inhibition, % at 12.5 µM; LMP1-induced NF-kappaB luciferase reporter cells; 350,000 tested, 0.69% active; in the data active means inhibition above about 41%; inconclusive means no clear call, values can overlap the other calls;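 further: 0% = neutral control wells and 100% = reference inhibitor control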
TROY signal inh = inhibitors of TROY-driven NF-kB signaling, primary screen, Q293 LMP1-TROYcd cells, NF-kB luciferase, uHTS. Q293 LMP1-TROYcd NF-kB luciferase reporter, 4 h. inhibition, % at 10 µM. 360,000 tested, 0.98% active;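 active means compounds whose plate-normalised and pattern-corrected inhibition of the luciferase reporter signal at the single screening dose is 50% or more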
MITF TRPM1 HTS = activators of MITF-driven TRPM1 promoter reporter, primary screen, cell-based, SK-MEL-5, luciferase, single point; SK-MEL-5 TRPM1-promoter luciferase, 24 h; % of positive control, neutral wells = 0; activation, % at 12.5 µM; 300,000 tested, 0.75% active; AID 588334, 2011;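 active means mean activation of at least 80% with every replicate also reaching 80%; inconclusive means mean reaches 80% but some replicate falls short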;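 further: 0% = neutral control wells and 100% = parthenolide positive control wells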
MITF TRPM1 inh = inhibitors of MITF-dependent TRPM1 promoter reporter, primary screen, cell-based, SK-MEL-5, single point, luciferase | SK-MEL-5 TRPM1 promoter luciferase, 24 h | inhibition, % at 12.5 µM | 330,000 tested, 0.83% active | AID 488899, 2010;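 active means mean inhibition across replicates of 60% or more, whatever share of single replicates reaches that level; inconclusive means some that reach 60%, reason not given; inactive means mean inhibition across replicates below 60%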
TWEAK-Fn14 inh = inhibitors of TWEAK-Fn14 signaling, primary screen, luciferase reporter cells, uHTS; 360,000 tested, 2% active; inhibition, % at 10 µM; TWEAK-stimulated Fn14 reporter cells, luciferase luminescence, 8 h; AID 1159606, 2016; in the data active means inhibition above about 50%
LGR2 inh = inhibitors of bursicon-induced LGR2 CRE-luciferase signal, primary screen, cell-based, HEK293, CRE-luciferase reporter, bursicon stimulation | bursicon-stimulated, 4 h | 380,000 tested, 0.35% active | inhibition, % at 9.99 µM | Drosophila bursicon receptor LGR2 (rickets);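 active means drop in luminescence signal, shown as inhibition above about 50% in the replicate tests, limit read from the data, passing the limit was not always enough; inconclusive means probably only some replicates passing the limit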;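 further: agonist challenge used bursicon conditioned medium at about half maximal strength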
The depositor's hits bear a star; u = inconclusive; x = no result given.

SMILES	EBV LMP1 NFkB	TROY signal inh	MITF TRPM1 HTS	MITF TRPM1 inh	TWEAK-Fn14 inh	LGR2 inh
CS(=O)(=O)c1ccc(C(=O)NCCN2C(=O)S/C(=C\c3cccnc3)C2=O)cc1[N+](=O)[O-]	-9.1	15.1	-68.4	69.5*	83.5*	68.7*
COC(=O)C1=C(C)N(Cc2ccc(C(F)(F)F)cc2)C(=NCc2ccc(C(F)(F)F)cc2)NC1c1ccccc1 (stereo not given)	x	x	x	x	x	-3.5
COc1cc(CN2CCC(Cc3ccccc3)CC2)c([N+](=O)[O-])cc1OC	5.2	8.0	x	13.5	79.9*	0.9
COc1ccc(S(=O)(=O)Nc2cccc3c2O[C@@H](CN(C)C(=O)Nc2cccc4ccccc24)[C@H](C)CN([C@H](C)CO)C3=O)cc1	x	x	x	x	x	7.3
COc1ccc(S(=O)(=O)N2CCCCC2)cc1NC(=O)c1ccc([N+](=O)[O-])o1	-10.3	-9.9	-84.0	85.1*	27.6	9.7
CN(C)CCCN(C(=O)/C=C/c1cccs1)c1nc2c(F)cccc2s1	-3.5	4.7	-51.4	54.1	19.7	55.7*
Cc1c(N=Cc2cc(Br)cc(Br)c2O)cccc1C(=O)O	68.1*	-6.1	9.4	-8.7	8.9	5.1
COC(=O)C1=NNC(C(=O)OC)C1c1ccccc1 (stereo not given)	83.8*	-11.9	-3.7	1.5	17.2	-7.0
CN(C)CCC(c1ccc(Cl)cc1)c1ccccn1 (stereo not given)	-2.7	8.3	7.0	-9.1	-3.4	-3.6
C[C@@H]1CCCCO[C@H](CN(C)S(C)(=O)=O)[C@@H](C)CN([C@@H](C)CO)C(=O)c2cc(NC(=O)C3CCCCC3)ccc2O1	x	x	x	x	x	6.4
Nc1c(C(=O)NCc2ccccc2)c2nc3ccccc3nc2n1CCCN1CCOCC1	-61.2	-6.4	6.7	-4.2	5.5	0.7
CCOC(=O)N1CCN(C(=O)/C(=C/c2cccc3ccccc23)NC(=O)c2ccc(OC)cc2)CC1	-10.2	56.0*	19.1	-17.9	19.3	-19.7
O=c1c2ccccc2oc2cc(NCCCN3CCOCC3)ccc12	-30.0	-10.5	106.1*	-108.3	-34.3	-59.8
Cc1ccc(C(=O)N/N=C\c2ccc(OC(=O)c3cccc(F)c3)cc2)cn1	-3.4	-37.6	-12.7	11.5	-28.2	6.3
O=C(C[C@@H]1CC[C@@H]2NC[C@@H](O)COC[C@H]2O1)NCCN1CCCC1	x	x	x	x	x	-17.2
C/C(=N\NC(=O)c1cc2ccccc2cc1O)c1ccccn1	u	-57.6	-72.4	73.9*	24.0	-9.4
Oc1cccc(-c2nc3ccc4ccccc4c3c3c2CCC3)c1	-57.6	-71.4	92.5*	-89.8	-32.8	x
Cc1ccc2oc(-c3cccc(NC(=S)NC(=O)/C=C/c4ccco4)c3)nc2c1	-4.1	77.0*	6.5	-5.4	90.4*	10.7
Cc1nc(SCC(=O)c2ccc(F)c(F)c2)[nH]c(=O)c1Oc1ccc(Cl)cc1	0.5	53.4*	-10.9	8.0	-18.7	7.3
CC(C)(C)NC(=O)CN(Cc1cccs1)C(=O)C1COc2ccccc2O1 (stereo not given)	0.4	2.9	2.5	-8.5	-1.2	x
Cc1c(C(=O)N2CCN(c3ccccc3)CC2)sc2ncnc(N3CCN(c4ccccn4)CC3)c12	14.2	32.6	-25.6	27.5	44.8	29.6
Cc1ccc(-n2c(O)c(/C=C3/C(c4ccccc4)=Nc4ccccc43)c(=O)[nH]c2=O)cc1	-12.2	-23.1	5.5	-5.6	70.6*	4.7
O=C(O)c1ccc(C(=O)O)c(C(=O)c2ccc(NC(=O)c3ccccc3)cc2)c1	59.7*	-2.8	-9.9	12.0	-1.3	-15.6
CN1CCN(C(=O)C[C@@H]2CC[C@H]3[C@@H](COC[C@@H](O)CN3Cc3cccc(Cl)c3)O2)CC1	x	x	x	x	x	10.3
C/C=C/c1ccc2c(c1)O[C@H](CN(C)C)[C@@H](C)CN([C@@H](C)CO)S2(=O)=O	x	x	x	x	x	-0.3
SMILES	EBV LMP1 NFkB	TROY signal inh	MITF TRPM1 HTS	MITF TRPM1 inh	TWEAK-Fn14 inh	LGR2 inh
Cc1ccnc(N/N=C/c2ccccc2)n1	-6.0	-21.3	29.5	-30.7	15.3	-30.2
CCOc1ccccc1/C=N/NC(=O)c1c(C)nc2ccc(Br)cn12	-5.5	10.7	7.3	-7.6	7.8	7.2
Cc1cccc(NC(=S)NNc2cccc(Cl)c2)c1	-21.6	-46.9	-21.2	20.8	-21.1	-11.9
CNC[C@@H]1OCCCC[C@H](C)Oc2ccc(NC(=O)Nc3ccc(F)cc3)cc2C(=O)N([C@H](C)CO)C[C@H]1C	x	x	x	x	x	8.7
Cc1nc(SCC(=O)c2ccc(F)c(F)c2)[nH]c(=O)c1Oc1ccc(F)cc1	-3.1	9.1	-0.3	1.6	9.6	2.5
Nc1c(-c2ccc(Cl)cc2)cnn1-c1ccccc1	0.0	-30.2	92.0*	-93.6	-14.2	-108.2
CCCN1[C@H](C(=O)N2CCCCC2)[C@@H](CO)[C@@H]2Cn3c(cccc3=O)[C@@H]21	x	x	x	x	x	-3.4
Cc1ccc(S(=O)(=O)N2c3ccccc3-c3c(ssc3=S)C2(C)C)cc1	58.4*	11.6	-8.5	9.4	36.8	x
CCC(=O)Nc1ccc2oc(-c3ccccc3Br)nc2c1	-26.2	-42.0	130.2*	-129.4	-27.4	-79.5
CC1=NN(c2ccccc2)C(=O)/C1=C/C=C/c1ccc(N(C)C)cc1	4.9	-4.9	-0.3	2.8	10.2	x
O=C(Nc1nc(-c2ccc(Cl)cc2)cs1)C1=COCCO1	-10.3	-51.9	98.6*	-92.8	-18.6	-39.3
Cc1cc(N=Cc2c(O)ccc3ccccc23)no1	-18.3	-7.5	-23.8	25.6	24.1	x
CCOc1cc(CNCCCN2CCOCC2)cc(Br)c1OCC(=O)Nc1cccc(C(F)(F)F)c1	-44.7	7.1	-70.1	74.4*	-50.5	x
CCc1ccc(NC(=O)N2CCC(c3ccccc3)C2)cc1 (stereo not given)	10.9	-68.3	55.7	-51.7	14.3	-92.4
C/C=C/c1cnc2c(c1)C(=O)N([C@@H](C)CO)C[C@H](C)[C@H](CN(C)Cc1cccc(C(=O)O)c1)O2	x	x	x	x	x	23.0
CO[C@H]1CN(C)C(=O)c2cc(NC(=O)NC(C)C)ccc2OC[C@@H](C)N(Cc2cncnc2)C[C@H]1C	x	x	x	x	x	-27.0
O=C(/C=C/c1ccccc1)c1ccc(NC2=NCCCS2)cc1	-21.9	10.8	32.1	-31.2	39.3	-16.9
CN(C)C(=O)c1ccc(-c2ccc([C@H]3[C@H](CO)N4C(=O)CN(C(=O)C5CCC5)C[C@@H]34)cc2)cc1	x	x	x	x	x	-6.7
C[C@H]1CCCCO[C@@H](CN(C)C(=O)Nc2ccccc2)[C@@H](C)CN([C@@H](C)CO)C(=O)c2cc(NC(=O)NC3CCCCC3)ccc2O1	x	x	x	x	x	62.9*
Cc1c(C(=O)O/N=C(\N)c2ccccn2)cccc1[N+](=O)[O-]	2.9	-15.5	-20.3	25.2	67.0*	x
CCOC(=O)c1snc(C(=O)NC2CCCCC2)c1N	-78.6	-73.3	84.1*	-81.0	-47.7	x
O=C(COC(=O)c1ccccn1)c1ccc([N+](=O)[O-])cc1	2.4	-47.2	10.2	-8.8	67.0*	5.8
Cc1cc(N2CCN(C)CC2)ccc1NC(=O)c1ccc(-c2ccc(Cl)cc2)o1	-0.8	79.7*	3.6	-2.3	94.2*	-2.4
